Experimental data reported in PubChem BioAssay (EPA / NIEHS).
Values joined by “and” are separate entries in the source; they are usually repeats but may differ in a detail not shown here. Equal values may be shown once. Some compounds were tested as several samples or in several runs, with calls that do not always agree. Active and inactive are the calls of the source. How the source made its calls: active means hit-call score of the fitted dose curve at least 0.9, where 1 is the maximum; inactive means score below 0.9.

These compounds were tested on CD38, CD38 (gene 952) (assay: BSK_SAg_CD38: BioMAP Diversity Plus: SAg Assay for CD38 Biomarker Activity (AID 2283087)). Details: primary human HUVEC with PBMC; actives raise or lower the signal.
Experimental: BSK_SAg is a cell-based, multiplexed-readout assay that uses umbilical vein endothelium and peripheral blood mononuclear cells, a human vascular primary cell co-culture, with measurements taken at 24 hours after chemical dosing in a 96-well plate.BSK_SAg_CD38 is one of 10 assay component(s) measured or calculated from the BSK_SAg assay. It is designed to make measurements of enzyme-linked immunosorbent assay, a form of binding reporter, as detected with fluorescence intensity signals by Enzyme-linked immunosorbent assay technology.Data from the assay component BSK_SAg_CD38 was analyzed into 1 assay endpoint. This assay endpoint, BSK_SAg_CD38, was analyzed with bidirectional fitting relative to DMSO as the negative control and baseline of activity. Using a type of binding reporter, gain or loss-of-signal activity can be used to understand changes in the signaling as they relate to the gene CD38. Furthermore, this assay endpoint can be referred to as a primary readout, because this assay has produced multiple assay endpoints where this one serves a signaling function. To generalize the intended target to other relatable targets, this assay endpoint is annotated to the cytokine intended target family, where the subfamily is other cytokine.
The levels of cell surface (or secreted, indicated by the prefix "s") biomarker endpoints were measured by ELISA. Overt cytotoxicity to cells in confluent adherent cultures (all systems other than the BT system) was assessed by measuring total protein levels using sulforhodamine B (SRB) staining in parallel cultures at the time of biomarker measurements, indicated as SRB endpoints. For proliferation assays for adherent cell types, individual cell types are cultured at sub-confluence and relative cell numbers quantified by SRB staining at time points optimized for each system (48 h: 3C and CASM3C systems; 72 h: BT and HDF3CGF systems; 96 h: SAg system). SRB was performed by staining cells with 0.1% SRB after fixation with 10% TCA and reading wells at 560 nm.Viability and proliferation of PBMC (T cells) was quantified by Alamar Blue reduction for the SAg and BT systems. For PBMC viability (referred to as PBMC Cytotoxicity within the assay endpoint names), cells were plated (75,000/well in a 96-well plate) and then chemical samples added for 1 h before addition of activators, SEB and TSST-1 (20 ng/mL final concentration each). Cells were incubated for 90 h. Then, Alamar Blue (20 uL/well) (Invitrogen, Cat DAL1100) was added for 6 h, and the plates were read with a fluorescence microplate reader at 546/580 nm (excitation/emission). For PBMC proliferation, cells were plated and activated as above but incubated for only 16 h prior to addition of Alamar Blue. Plates were read after 6 h.

outcome, inactive:
C=CCOCC(O)CCl (stereo unspecified)
CCCCC(CC)COC(=O)c1ccccc1O (stereo unspecified)
CC(C)C(=O)C(C)C
CCCCNc1ccc(NCCCC)c2c1C(=O)c1ccccc1C2=O
CCCCCCCCc1ccc(Nc2ccc(CCCCCCCC)cc2)cc1
CCO[Si](C)(OCC)OCC
O=Nc1ccc(O)cc1
CCCCC(CC)COCC1CO1 (stereo unspecified)
c1ccc2c(c1)ccc1cc3c(ccc4ccccc43)cc12
O=c1c2ccccc2oc2ccccc12
C=C[Si](OC(C)=O)(OC(C)=O)OC(C)=O
CCO[Si](CCCN=C=O)(OCC)OCC
S=C(NC1CCCCC1)NC1CCCCC1
COc1ccc2nc(N)sc2c1
CO[Si](OC)(OC)c1ccccc1
CCOc1nc(F)cc2nc(S(=O)(=O)Nc3c(Cl)cccc3C(=O)OC)nn12
N#[N+]c1ccc2c(S(=O)(=O)[O-])cccc2c1O
c1ccc(-c2ccccn2)nc1
CN1C(=O)N(C)C(O)C1O (stereo unspecified)
CC1OC1C1CCC2(C)OC2C1 (stereo unspecified)
C=CCOc1c(Br)cc(Br)cc1Br
O=C1CCCN1CCO
O=C(c1ccc(O)cc1)c1ccc(O)cc1O
C=CC=CC=CCCCCC

AC50, active:
c1ccc2c(c1)ccc1ncccc12 29.7 µM
O=C(Cl)c1cc(C(=O)Cl)cc(C(=O)Cl)c1 28.9 µM
CCCCCCCCCCCCCCCC[N+](C)(C)CC 9.51 µM
C#CC1(O)CC[C@H]2[C@@H]3CCC4=CCCC[C@@H]4[C@H]3CC[C@@]21C (stereo partly specified) 35.1 µM
CC(C)(c1cc(Br)c(OCCO)c(Br)c1)c1cc(Br)c(OCCO)c(Br)c1 5.1 µM
C/C=C\C/C=C/CCCCCCCCOC(C)=O 32.1 µM
CCOC(=O)c1ccccc1C(=C1C=C(Br)C(=O)C(Br)=C1)c1cc(Br)c(O)c(Br)c1 20.4 µM and 18.8 µM
Nc1ccc(N)c(Cl)c1 15.9 µM
CCCCC/C=C\C/C=C\CCCCCCCC(=O)OC 28.4 µM
O=C(c1ccc(O)cc1)c1ccc(O)cc1O 20 µM
C=CC(=O)OCC(Br)CBr (stereo unspecified) 15.3 µM
O=C(Nc1ccccc1SSc1ccccc1NC(=O)c1ccccc1)c1ccccc1 5.21 µM
